Measured values from PubChem BioAssay (Tox21).
Results filed as inconclusive are left out. Active and inactive are the calls of the source. Unless noted, the call rests on the fitted dose curve; in most records, active means well fitted curve in the direction sought with a large enough effect in the repeat runs; inconclusive means weak or mixed curves; inactive means no such curve, though single readings can be large; an effect the other way counts as inactive or inconclusive.

How the values were obtained:
[1] = qHTS assay for small molecules that induce genotoxicity in human embryonic kidney cells expressing luciferase-tagged ATAD5 (AID 651632); further: nearly all actives have a fitted effect of over 15% in size
Procedure, shortened: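 Luminescence read-out: after 16 hr compound exposure at 37C, ATAD5-luciferase HEK293T cells received Amplite, 30 min RT, then CCD imaging. A rise in signal marks genotoxic stress.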

[2] = qHTS assay for small molecule disruptors of the mitochondrial membrane potential - cell viability (AID 720634; calls by dose curve; further: nearly all actives have a fitted effect of over 20% in size; further: potency means the concentration at half of the fitted maximal effect)
Procedure, shortened: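 Luminescence from CellTiter-Glo (ATP content) gave viability in HepG2 cells, read in the same wells as the MMP dye assay after 1 hr compound exposure at 37 C.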

[3] = qHTS assay for small molecule disruptors of the mitochondrial membrane potential (AID 720635); further: potency means the concentration at half of the fitted maximal effect
Procedure, shortened: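 HepG2 cells exposed to compound 1 hr at 37C, then Mito-MPS dye 30 min. Ratio read of aggregate (540/590 nm) versus monomer (490/535 nm) fluorescence.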

[4] = qHTS assay to test for compound auto fluorescence at 590 nm (red) in HepG2 cells (AID 720674)
Procedure, shortened: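 Fluorescence at 590 nm emission following 540 nm excitation was recorded from HepG2 wells one hour after compound transfer, with DMSO-only wells as vehicle and Rose Bengal sodium equivalency as the scale.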

[5] = qHTS assay to test for compound auto fluorescence at 535 nm (green) in HepG2 cells (AID 720675); further: potency means the concentration at half of the fitted maximal effect
[6] = qHTS assay to test for compound auto fluorescence at 460 nm (blue) in HEK293 cells (AID 720678)
Procedure, shortened: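 Auto fluorescence in the blue band was quantified as triamterene equivalency. HEK293 cells were seeded at 2,000/well, dosed after a 4-5 hr attachment, and kept overnight at 37C before the 405/460 nm reading.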

[7] = qHTS assay to test for compound auto fluorescence at 590 nm (red) in HEK293 cells (AID 720679)
Procedure, shortened: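 Autofluorescence equivalency to Rose Bengal sodium, 540/590nm, in HEK293 cells exposed overnight to 23 nL compound per well.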

[8] = qHTS assay for small molecules that induce genotoxicity in human embryonic kidney cells expressing luciferase-tagged ATAD5 - cell viability (AID 651634; calls by dose curve; further: nearly all actives have a fitted effect of over 25% in size; further: potency means the concentration at half of the fitted maximal effect)
Procedure, shortened: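 HEK293T ATAD5-luc cells, 2,000/well; compound 15.5 hr, 37C/5% CO2; CellTiter-Fluor 30 min, 37C; fluorescence read.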

[9] = qHTS assay for small molecule agonists of the p53 signaling pathway - cell viability (AID 651633; calls by dose curve; further: nearly all actives have a fitted effect of over 30% in size; further: potency means the concentration at half of the fitted maximal effect)
Procedure, shortened: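 p53RE-bla cells were treated with compound for 16 hours at 37 C. Cytotoxicity was then measured as CellTiter-Glo luminescence after 30 min at room temperature.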

Measured: Potency

C=Cc1c(C)c2cc3nc(cc4[nH]c(cc5nc(cc1[nH]2)C(C)=C5CCC(=O)OC)c(CCC(=O)O)c4C)[C@@]1(C)C3=CC=C(C(=O)OC)[C@H]1C(=O)OC
active: [3] 1.88 µM
not listed: [8] | [9]
inactive: all other assays above

CC(=O)Oc1cc(C)c(OC(C)=O)c2ccccc12
not listed: [3] | [9]
inactive: all other assays above

CC1(C)S[C@@H]2[C@H](NC(=O)[C@H](NC(=O)N3CCN(S(C)(=O)=O)C3=O)c3ccccc3)C(=O)N2[C@H]1C(=O)O
not listed: [2] | [9]
inactive: all other assays above

CCC(=O)NS(=O)(=O)c1ccc(-c2c(-c3ccccc3)noc2C)cc1
not listed: [3] | [9]
inactive: all other assays above

CCC(=O)Oc1ccc2c(c1)CC[C@@H]1[C@@H]2CC[C@]2(C)[C@@H](OC(=O)CC)CC[C@@H]12
not listed: [2] | [9]
inactive: all other assays above

O=S(=O)(O)c1cc(O)c2c(N=Nc3ccc(Nc4ccccc4)c4c(S(=O)(=O)O)cccc34)cc(S(=O)(=O)O)cc2c1
not listed: [3] | [8] | [9]
inactive: all other assays above

C=C1CC[C@@H]2[C@](C)(CO)[C@H](O)CC[C@@]2(C)[C@@H]1C/C=C1/C(=O)OC[C@H]1O
not listed: [1]
inactive: all other assays above

CCc1ccc2c(c1)N(CC(C)CN(C)C)c1ccccc1S2 (centres undefined)
active: [8] 33.5 µM
not listed: [3] | [9]
inactive: all other assays above

CN1CCN(C(c2ccccc2)c2ccc(Cl)cc2)CC1 (centres undefined)
not listed: [3] | [8] | [9]
inactive: all other assays above

CC(CCc1ccc(O)cc1)NCC(O)c1ccc(O)cc1 (centres undefined)
not listed: [2] | [9]
inactive: all other assays above

NS(=O)(=O)c1cc2c(cc1Cl)NC(Cc1ccccc1)NS2(=O)=O (centres undefined)
not listed: [2] | [3] | [9]
inactive: all other assays above

O=C1NCCN1c1ncc([N+](=O)[O-])s1
not listed: [3] | [5] | [9]
inactive: all other assays above

C=C[C@]1(C)C[C@@H](OC(=O)CSC(C)(C)CNC(=O)[C@H](N)C(C)C)[C@]2(C)[C@H](C)CC[C@]3(CCC(=O)[C@H]32)[C@@H](C)[C@@H]1O
not listed: [3] | [8] | [9]
inactive: all other assays above

CCCc1nc(C(C)(C)O)c(C(=O)OCc2oc(=O)oc2C)n1Cc1ccc(-c2ccccc2-c2nn[nH]n2)cc1
not listed: [2] | [9]
inactive: all other assays above

CCC(=O)c1ccc2c(c1)N(CCCN1CCN(CCO)CC1)c1ccccc1S2
active: [8] 26.6 µM
not listed: [3] | [9]
inactive: all other assays above

CCC(=O)NCCC1CCc2ccc3c(c21)CCO3 (centres undefined)
not listed: [3] | [8] | [9]
inactive: all other assays above

CC(C)(S)[C@@H](N)C(=O)O
not listed: [3] | [9]
inactive: all other assays above

CC(CN(C)C)CN1c2ccccc2Sc2ccc(C(F)(F)F)cc21 (centres undefined)
not listed: [3] | [9]
inactive: all other assays above

O=C1CSC2(CCN(CCCN3c4ccccc4Sc4ccc(Cl)cc43)CC2)N1
not listed: [3] | [8] | [9]
inactive: all other assays above

O=P(O)(O)OC[C@H]1O[C@](O)(COP(=O)(O)O)[C@@H](O)[C@@H]1O
not listed: [1]
inactive: all other assays above

COc1ccc(C[C@H](C)NC[C@@H](O)c2ccc(O)c(NC=O)c2)cc1
inactive: [2] | [4] | [5] | [6] | [7]

CN1CCN(CCC=C2c3ccccc3Sc3ccc(S(=O)(=O)N(C)C)cc32)CC1
active: [8] 29.8 µM
inactive: [4] | [5] | [6] | [7]

CNC(C)[C@@H]1CC[C@@H](N)[C@@H](O[C@H]2[C@H](O)[C@@H](O[C@H]3OC[C@](C)(O)[C@H](NC)[C@H]3O)[C@H](N)C[C@@H]2N)O1 (some centres undefined)
inactive: [4] | [5] | [6] | [7]

Cc1cc2nc3c(=O)[nH]c(=O)nc-3n(C[C@H](O)[C@H](O)[C@H](O)COP(=O)(O)OP(=O)(O)OC[C@H]3O[C@@H](n4cnc5c(N)ncnc54)[C@H](O)[C@@H]3O)c2cc1C
inactive: [2] | [4] | [6] | [7]
active: [5] 14.1 µM

CC(C)C(=O)OCC(=O)[C@@]12O[C@H](C3CCCCC3)O[C@@H]1C[C@H]1[C@@H]3CCC4=CC(=O)C=C[C@]4(C)[C@H]3[C@@H](O)C[C@@]12C
active: [3] 7.84 µM
not listed: [1]
inactive: all other assays above

Nc1nc(=O)n([C@@H]2CS[C@H](CO)O2)cc1F
not listed: [1]
inactive: all other assays above

CO[C@@H]1[C@@H](O[C@@H]2O[C@H](C)[C@@H](O[C@H]3C[C@@](C)(O)[C@@H](OC(=O)CC(C)C)[C@H](C)O3)[C@H](N(C)C)[C@H]2O)[C@@H](CC=O)C[C@@H](C)C(=O)/C=C/C2OC2C[C@@H](C)OC(=O)C[C@H]1OC(C)=O (some centres undefined)
not listed: [1] | [3] | [8]
inactive: all other assays above

CCCCC(C)(O)C/C=C/[C@H]1[C@H](O)CC(=O)[C@@H]1CCCCCCC(=O)OC (some centres undefined)
inactive: [9] | [8] | [4] | [6]

O=[N+]([O-])c1c(Cl)cccc1-c1c[nH]cc1Cl
active: [9] 33.5 µM | [2] 10.6 µM | [3] 2.98 µM
inactive: [4] | [6] | [7]

NC(=O)OC[C@@H]1[C@H](NC(=O)/C(=N\OCC(=O)O)c2csc(N)n2)C(=O)N1S(=O)(=O)O
not listed: [1] | [5] | [9]
inactive: all other assays above

Cc1cccc(C)c1Nc1ncccc1C(=O)O
active: [3] 23.7 µM
not listed: [1] | [2]
inactive: all other assays above
